Laboratory results as given in the supplement of paper PMC11577813, “Eurasian spruce bark beetle detects lanierone using a highly expressed specialist odorant receptor, present in several functional sensillum types” (BMC Biology, 2024).
± gives the standard deviation of the averaged measurements.

Tested on: (+)-trans-4-thujanol A-neuron OSN class
Test: net action potential response of A-neuron (blank-subtracted) (spikes/s (Hz)); higher = stronger excitation
Settings: 10 µg on filter paper; neuron: A neuron (large spike amplitude)
Description: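 Single sensillum recordings from antennal olfactory sensilla of live adult Ips typographus. Each compound was 10 µg in paraffin oil on filter paper, delivered as a 0.5 s puff. Net response = spikes in the first 0.5 s of response minus the 0.5 s pre-stimulus count, doubled to give Hz, with blank response subtracted. Values are for the large-spike A-neuron class of each of seven sensillum types that co-house the lanierone B-neuron; N = 1-4 sensilla, averaged.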

Question: With `O=Cc1ccccc1` [Benzaldehyde] as the compound, how does the “net action potential response” value read?
Answer: Its value is -0.5 ± 1.9.

Question: Which “net action potential response” value does the source give for `Cc1ccccc1` [Toluene] here?
Answer: Its value is 0.5 ± 2.5.

Question: `C=CCc1ccc(OC)cc1` [Estragole] was tested. Which “net action potential response” value did it give?
Answer: Its value is 1 ± 2.
